This passage reports growth results from PubChem BioAssay (NCI).

This is part of a sample that, as a whole, favours compounds with a hit. Of some 83,000 tested, about 20% had one in any assay.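 In brief: 96-well plates, 48 h treatment, single concentration, percent growth endpoint.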 Values without a mark were called inactive. The source made the active and inactive calls.

The assay deals with TK-10 renal. Briefly: NCI-60 one-dose screen, 48 h (100 = growth as untreated, 0 = no growth, -100 = all killed). The settings on record: 10 µM unless noted. How it is done: Growth inhibition of the TK-10 human tumor cell line is measured as a screen for anti-cancer activity. Cells are grown in 96 well plates and exposed to the test compound for 48 hours. Compounds are tested at a single concentration, which is 10^-5 M for most compounds. The reported endpoint is percent growth (GI% or GIPRCNT), where numbers from 0 - 100% represent growth inhibition, and numbers from -100% - 0 represent cell death. For example, a value of 40 represents 60% growth inhibition. A value of 0 means no net growth occurred over the course of the experiment. A value of -40 indicates 40% of cells at the beginning of the experiment died by the end of the experiment. A value of -100 means all cells are dead at the end of the experiment.
NCI-60 Human Tumor Cell Lines Screen was performed using the standard one-dose NCI protocol, which is described in more detail at https://dtp.cancer.gov/discovery_development/nci-60/default.htm.
Compounds with GIPRCNT values below 10 were considered active. Activity score was based on GIPRCNT using the following formula: […]
Score is 0 for GIPRCNT values of 100 or above, 50 for GIPRCNT values of 0, and 100 for GIPRCNT values of -100.
As to `CCCCCCCCCCCCCCCCNC(=S)N/N=C/c1ccc(O)cc1O`, the growth is 57.8%.

Turning to `CC(C)(C)c1ccc(OCCOC(=O)CBr)cc1`, the growth is 109%.

Consider `COC1(OC)N=C(N)C2(C#N)C3(C(=O)Nc4ccccc43)C12C#N` (stereo not given), for which the growth was 98%.

In the case of `CC1=C(C)C(=O)C(C(C)C2=C(C)C(=O)C(C)=C(C)C2=O)=C(C)C1=O`, the growth is 75.7%.

With `COc1cc(/C=C/C(=O)c2ccc(F)cc2)ccc1OCCCCOc1cc2c(cc1OC)C(=O)N1CCCC1C=N2` (stereo not given), the growth was -16.9% (active).

Take `CC(=O)C(CO)C(=O)Nc1ccccc1` (stereo not given): the growth is 109%.

`O=C(N/N=C/c1coc2ccccc2c1=O)c1cc2oc(-c3ccccc3)cc2[nH]1`: the growth is 143%.

For `CCOC(=O)C1CCCN1C(=O)C1(NC(C)=O)CCCC1` (stereo not given), the growth is 107%.

For the molecule `CCOc1ccc2nc3ccc(Cl)cc3nc2c1`, the growth was 95.1%.

As for `Nc1ccc(S(=O)(=O)Nc2cc(F)cc(F)c2)cc1`, the growth is 112%.

In the case of `COC(c1ccccc1)C(Br)C(=O)c1ccccc1` (stereo not given), the growth was 91.5%.

Consider `COc1ccc(/C=C2\CCCC3=C2N=C2SC=NN2C3c2ccc(OC)c(OC)c2)cc1OC` (stereo not given), for which the growth was 60.9%.

Consider `CC(C)(C)c1cc(C[P+](c2ccc(Cl)cc2)(c2ccc(Cl)cc2)c2ccc(Cl)cc2)cc(C(C)(C)C)c1O`, for which the growth was 105%.

Consider `CCOc1ccc(N(C)c2ccc(/C=C/C3=[N+](C)c4ccccc4C3(C)C)cc2)cc1`, for which the growth is -16.1% (active).

With `CC1(C)NC(=S)NC1=O`, the growth was 112%.

For the molecule `CN1C(=O)C(=Cc2coc3ccc(Br)cc3c2=O)C(=O)N(C)C1=O`, the growth was 108%.

With `O=C(/C=C/c1cccc(O)c1)c1cccc(-n2cc(-c3ccc(Cl)cc3)[nH]c2=O)c1`, the growth was 0.394% (active).

In the case of `C#CCCCCCCC[C@@H]1OC(=O)[C@H]([C@@H](C)CC)NC(=O)[C@@H]([C@@H](C)CC)NC(=O)CC(=O)[C@@H]1C`, the growth was 141%.

Take `COc1ccc2cc(C(C)C(=O)Nc3ccc(S(=O)(=O)Nc4cc(C)on4)cc3)ccc2c1` (stereo not given): the growth is 103%.

For `CCc1c(C)c2ccc(OCC(=O)N=Nc3c(O)[nH]c4ccccc34)c(C)c2oc1=O`, the growth was 61.3%.

Take `COc1cc2c(/C=C3\C(=O)Nc4ccc(Br)cc43)c(Cl)n(C)c2cc1C`: the growth was 31.2%.

For `O=C1OC(c2ccc(-c3ccccc3)cc2)=C/C1=C/c1c2ccccc2cc2ccccc12`, the growth was 77.9%.

On to `COc1ccc(OC)c(Cn2cc3c(c2-c2ccccc2)CCc2cnoc2-3)c1`, for which the growth was 86.1%.

For `COc1cc(Cn2ccc3c2-c2oncc2CC3)cc(OC)c1`, the growth was 61.7%.

Regarding `Cc1sc(NC(=O)c2ccc(C(C)(C)C)cc2)c(C(=O)O)c1C`, the growth was 68.4%.

Regarding `CCCCCCNC(=O)Oc1ccc(/C(=C(/C)Cc2ccc(OC)cc2)c2ccc(OCCN3CCCCC3)cc2)cc1`, the growth is 89.8%.

With `COc1ccc2oc(=O)cc(CN3C(=O)S/C(=C\c4ccc(Cl)cc4)C3=O)c2c1`, the growth was 108%.

Turning to `CCCCCc1ccnc(CC(=O)c2ccc(OC)cc2)c1`, the growth is 82%.

Turning to `CCS(=O)(=O)N[C@@H]1O[C@H](COC(C)=O)C(OC(C)=O)[C@H](OC(C)=O)C1OC(C)=O` (stereo not given in full), the growth is 97.4%.

As to `O=C(CBr)OCc1ccc([N+](=O)[O-])o1`, the growth was 101%.

As for `COC(=O)C(N)CC(C)C` (stereo not given), the growth was 90.6%.

On to `O=S(=O)(O)CCI`, for which the growth is 95.7%.

Take `C=CN(C)S(C)(=O)=O`: the growth was 53.2%.

Take `CCCCCCNC(=O)Oc1ccc(/C(=C(/C)Cc2ccc(OC)cc2)c2ccc(OCCN(C)C)cc2)cc1`: the growth was 71.5%.

`CCOC(=O)c1c(C)oc2ncnc(Nc3ccc(NC(=O)Nc4cccc(Cl)c4)cc3)c12`: the growth is 79.2%.

In the case of `CCOc1ccc(/C=N/NC(=O)c2cccc3ccccc23)cc1OCC`, the growth was 111%.

For `O=C(Cc1ccccc1[N+](=O)[O-])c1ccc2c(c1)OCO2`, the growth was 91.6%.

On to `CC(C)CCCCCOC(=O)c1ccccc1SSc1ccccc1C(=O)OCCCCCC(C)C`, for which the growth was 136%.

For the molecule `O=C(NCCO)C(F)(F)F`, the growth was 102%.

Turning to `CCCCCCCCCCCCCCCC[n+]1cccc(C#N)c1`, the growth is 69.3%.
